Where “and” joins values, the source holds several entries; their conditions need not be identical. Identical values can stand only once. Compounds without any hit were thinned out: in the full panel of roughly 83,000, 20% have a hit.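 Single-concentration screen, 48 h exposure, 96-well plates. Endpoint: percent growth. Below 10 = active.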 Calls of active or inactive are those of the source.

One experiment concerns SK-MEL-2 melanoma. Kind of experiment: NCI-60 one-dose screen, 48 h (100 = growth as untreated, 0 = no growth, -100 = all killed). The settings on record: 10 µM unless noted.
Turning to `Oc1c(CN2CCCCC2)ccc2cccnc12`, the growth is 96.9% (inactive) and 82.4% (inactive).
For the compound `NS(=O)(=O)c1cc2c(cc1Cl)NC(C(Cl)Cl)NS2(=O)=O` (configuration not stated), the growth is 104% (inactive) and 135% (inactive).
On to `COc1cc2nc(N3CCN(C(=O)C4COc5ccccc5O4)CC3)nc(N)c2cc1OC` (configuration not stated), for which the growth is 112% (inactive) and 93.8% (inactive).

For the next experiment, the system named is EKVX NSCLC. Described as above. The settings on record: 10 µM unless noted.
As for `O=C(O)C1(C(=O)O)CCC1.[NH2-].[NH2-].[Pt+2]`, the growth is 97.1% (inactive) and 106% (inactive).
Take `CC1(C)[C@@H](OC(=O)CCC(=O)O)CC[C@]2(C)[C@H]3C(=O)C=C4[C@@H]5C[C@@](C)(C(=O)O)CC[C@]5(C)CC[C@@]4(C)[C@]3(C)CC[C@@H]12`: the growth was 107% (inactive) and -33.4% (active).
Turning to `CCNC(=O)Nc1ccc(-c2nc3c(c(N4CCOC[C@@H]4C)n2)CCN(C2COC2)C3)cc1`, the growth is 46.8% (inactive) and 17.4% (inactive).
Same read-out and setting: under `O=C1C2=C(C(=O)c3ccccc31)C(O)(S(=O)(=O)O)C(O)(S(=O)(=O)O)C1N=CC=CC21` (configuration not stated) stands 36.4% (inactive) and 30.5% (inactive); under `COc1ccc2c(=O)cc(-c3ccccc3)[nH]c2c1`, 48.9% (inactive) and 18.9% (inactive).
Take `COc1cc(Nc2nc3ccccc3nc2NS(=O)(=O)c2ccc(NC(=O)c3ccc(C)c(OC)c3)cc2)cc(OC)c1`: the growth is 40.1% (inactive) and 8.65% (active).
For `COc1cc(-c2nccc3cc4c(cc23)OCO4)cc(OC)c1OC`, the growth was 68.4% (inactive) and 63.5% (inactive).
As to `CCN(CC)CCC(CNc1ccnc2cc(Cl)ccc12)c1ccc(OC)cc1` (configuration not stated), the growth is 69.6% (inactive) and 85.6% (inactive).
For `CC(=O)Nc1ccc(O)cc1`, the growth is 95% (inactive) and 101% (inactive) and 113% (inactive).
On to `c1ccc2c(CC3=NCCN3)cccc2c1`, for which the growth was 113% (inactive) and 102% (inactive).
As for `Cc1nn(-c2ccc(Cl)cc2)c2ncnc(N/N=C/c3ccccc3O)c12`, the growth was 38.1% (inactive) and 5.43% (active).
As to `CCN(CC)C(=S)SSC(=S)N(CC)CC`, the growth is 89.1% (inactive) and 113% (inactive).
As for `Nc1nc(SC/C=C/CCl)c2[nH]cnc2n1`, the growth is 95% (inactive) and 98.7% (inactive).
Same read-out and setting: the value for `CC1CCCC(=O)O1` (configuration not stated) was 102% (inactive).
Turning to `c1ccc(NCc2ccc3c(c2)OCO3)cc1`, the growth is 107% (inactive).
Turning to `CN(Cc1ccccc1)Cc1ccccc1`, the growth is 102% (inactive).
As for `O=[N+]([O-])c1ccc(N/N=C\c2cc(Br)ccc2O)nc1`, the growth is 81% (inactive) and 46.4% (inactive).
As to `O=C(Nc1ccc(Br)cc1)c1cc(Br)ccc1O`, the growth was 11% (inactive) and 13.6% (inactive).
Same read-out and setting: under `CN(C)c1ccc(C(=C2C=CC(=[N+](C)C)C=C2)c2ccccc2Cl)cc1` stands 15.9% (inactive) and -34.1% (active); under `O=C(Cc1cccc2ccccc12)N/N=C/c1ccc2c(c1)CCC2`, 78.8% (inactive).
On the same count and under the same terms, under `O=C(O)C1C2C=CC(C2)C1C(=O)O` (configuration not stated) stands 120% (inactive); under `COc1cc(C(=O)c2ccc3c(c2)OCO3)cc(OC)c1OC`, 55.7% (inactive) and 61.5% (inactive).
Consider `O=C(CCc1ccc(O)cc1)N/N=C/c1cc(Br)ccc1O`, for which the growth is 91% (inactive).
The same measure, in the same setting: the value for `CC(=O)Oc1cc(C(=O)O)cc(OC(C)=O)c1OC(C)=O` was 84.3% (inactive) and 105% (inactive); that for `Cn1c(=O)c2[nH]c(CCCCCCCCc3nc4ccccc4[nH]3)nc2n(C)c1=O` was 42% (inactive) and 55.1% (inactive); that for `O=C1c2ccccc2C(=O)N1/N=C/c1ccc2c(c1)OCO2` was 116% (inactive).
On to `S=C1SCN(Cc2ccccc2)CN1Cc1ccccc1`, for which the growth was 98.5% (inactive).
The same measure, in the same setting: under `Cc1ccc(-c2noc(CC(=O)c3ccc([N+](=O)[O-])cc3)n2)cc1` stands 95.9% (inactive); under `Oc1ccc(/C=C/c2ccccc2)cc1`, 76.9% (inactive) and 108% (inactive).
Regarding `CC(=O)C(/C=N/C(N)=O)=C(/C)O`, the growth is 108% (inactive).
With `COC(=O)c1nc(N)nc(C(=O)OC)c1C(=O)c1ccc(OC)cc1`, the growth was 101% (inactive) and 59.3% (inactive).
As for `Cc1cc(O)c2c(c1)C(=O)c1cc(O)cc(O)c1C2=O`, the growth is 68% (inactive) and 77.3% (inactive).
Regarding `C#CCN(C)Cc1ccccc1`, the growth is 104% (inactive) and 95.2% (inactive).
On the same count and under the same terms, under `CCN(CC)CCCC(C)Nc1ccnc2cc(Oc3ccccc3)ccc12` (configuration not stated) stands 83.7% (inactive) and 74.9% (inactive); under `COc1ccccc1NC(=O)OCC#CCOC(=O)Nc1ccccc1OC`, 99% (inactive) and 96.1% (inactive); under `Cc1cc(O)c(C(C)C)cc1S(=O)(=O)O` (tested in a mixture with another compound), 93.2% (inactive) and 29.5% (inactive).
With `Oc1c(CN2CCCCC2)ccc2cccnc12`, the growth was 71.3% (inactive).
On to `NS(=O)(=O)c1cc2c(cc1Cl)NC(C(Cl)Cl)NS2(=O)=O` (configuration not stated), for which the growth was 89.3% (inactive) and 110% (inactive).
On to `COc1cc2nc(N3CCN(C(=O)C4COc5ccccc5O4)CC3)nc(N)c2cc1OC` (configuration not stated), for which the growth was 97.5% (inactive).
